From PubChem BioAssay (EPA / NIEHS) come the findings set out here.

Each structure is given as a SMILES string. Active and inactive are the calls of the source. How the source made its calls: active means hit-call score of the fitted dose curve at least 0.9, where 1 is the maximum; inactive means score below 0.9.

Read-out in assay [1]: Interleukin-1 alpha (IL1a), IL1A (gene 3552)
As to the kind of experiment: BSK_KF3CT_IL1a: BioMAP Diversity Plus: KF3CT Assay for Interleukin-1 alpha (IL1a) Biomarker Activity (AID 2283070). The conditions noted are these: primary human keratinocytes with fibroblasts; actives raise or lower the signal. The gist of the method: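 Primary skin co-culture (keratinocytes, foreskin fibroblasts), 24 h exposure; ELISA for IL-1a; bidirectional curve fit vs DMSO.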

Read-out in assay [2]: TIMP metallopeptidase inhibitor 2 (TIMP2), TIMP2 (gene 7077)
The assay is described as follows: BSK_KF3CT_TIMP2: BioMAP Diversity Plus: KF3CT Assay for TIMP metallopeptidase inhibitor 2 (TIMP2) Biomarker Activity (AID 2283071). The conditions noted are these: primary human keratinocytes with fibroblasts; actives raise or lower the signal. The gist of the method: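 TIMP-2 measured by ELISA at 24 h in human keratinocyte/fibroblast primary co-cultures exposed to chemicals. Both increases and decreases were fitted against DMSO. Parallel cultures were stained with SRB for total protein as an overt-cytotoxicity check.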

Read-out in assay [3]: Transforming growth factor beta 1 (TGFb1), TGFB1 (gene 7040)
As to the kind of experiment: BSK_KF3CT_TGFb1: BioMAP Diversity Plus: KF3CT Assay for Transforming growth factor beta 1 (TGFb1) Biomarker Activity (AID 2283072). The following applies: primary human keratinocytes with fibroblasts; actives raise or lower the signal. In outline: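 ELISA quantifies TGF-b1 at 24 h post-dose in a primary human skin co-culture of keratinocytes and fibroblasts, with gain or loss judged against DMSO. Parallel SRB total-protein staining flags overt cytotoxicity.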

Read-out in assay [4]: C-C motif chemokine 2 (Homo sapiens) (UniProt P13500)
As to the kind of experiment: BSK_KF3CT_MCP1: BioMAP Diversity Plus: KF3CT Assay for Monocyte Chemoattractant Protein 1 (MCP1/CCL2) Biomarker Activity (AID 2283073). The following applies: primary human keratinocytes with fibroblasts; actives raise or lower the signal. The gist of the method: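 KF3CT skin co-culture (keratinocytes/foreskin fibroblasts), 24 h post-dose; MCP-1 by ELISA; gain/loss of signal fit bidirectionally vs DMSO baseline.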

Read-out in assay [5]: Matrix Metallopeptidase 9 (MMP9), MMP9 (gene 4318)
The assay is described as follows: BSK_KF3CT_MMP9: BioMAP Diversity Plus: KF3CT Assay for Matrix Metallopeptidase 9 (MMP9) Biomarker Activity (AID 2283074).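 On AC50: MMP9 protein level quantified by ELISA in the co-culture.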 The conditions noted are these: primary human keratinocytes with fibroblasts; actives raise or lower the signal. The gist of the method: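 ELISA read-out of MMP-9 at 24 h post-dosing in a co-culture of human skin keratinocytes and foreskin fibroblasts. Gain or loss of signal was fitted in both directions against DMSO.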

Read-out in a further assay: CD40, CD40 (gene 958)
As to the kind of experiment: BSK_LPS_CD40: BioMAP Diversity Plus: LPS Assay for CD40 Biomarker Activity (AID 2283076). The following applies: primary human HUVEC with PBMC; actives raise or lower the signal. The gist of the method:
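ELISA readout of CD40 in HUVEC/PBMC co-culture (BSK_LPS system), 24 h post-dosing; bidirectional curve fit, DMSO baseline; parallel SRB total-protein staining for cytotoxicity.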

Read-out in assay [6]: E-selectin (Homo sapiens) (UniProt P16581)
As to the kind of experiment: BSK_LPS_Eselectin: BioMAP Diversity Plus: LPS Assay for Eselectin Biomarker Activity (AID 2283077). The following applies: primary human HUVEC with PBMC; actives raise or lower the signal. The gist of the method:
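ELISA readout of E-selectin, 24 h post-dose, HUVEC + PBMC co-culture (LPS system). Gain or loss of signal vs DMSO baseline, bidirectional fit.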

Read-out in assay [7]: Interleukin-8 (IL8), CXCL8 (gene 3576)
The assay is described as follows: BSK_LPS_IL8: BioMAP Diversity Plus: LPS Assay for Interleukin-8 (IL8) Biomarker Activity (AID 2283078). The conditions noted are these: primary human HUVEC with PBMC; actives raise or lower the signal. In outline: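 HUVEC + PBMC co-culture, LPS-activated; test chemicals dosed, IL-8 read by ELISA at 24 h. Bidirectional curve fit vs DMSO baseline (gain or loss of signal).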

A short description of assay [8]: BSK_LPS_SRB: Viability Assessment in the BioMAP Diversity Plus: LPS Assay (AID 2283079).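 Further: total protein by sulforhodamine B absorbance as a cytotoxicity measure; measured one day after compound addition.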 The conditions noted are these: primary human HUVEC with PBMC. In outline:
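HUVEC + PBMC co-culture, LPS-stimulated; compound 24 h. 10% TCA fix, 0.1% SRB stain, A560. Bidirectional fit vs DMSO.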

Chain of E-selectin (Homo sapiens) (P16581 whole entry, looked up): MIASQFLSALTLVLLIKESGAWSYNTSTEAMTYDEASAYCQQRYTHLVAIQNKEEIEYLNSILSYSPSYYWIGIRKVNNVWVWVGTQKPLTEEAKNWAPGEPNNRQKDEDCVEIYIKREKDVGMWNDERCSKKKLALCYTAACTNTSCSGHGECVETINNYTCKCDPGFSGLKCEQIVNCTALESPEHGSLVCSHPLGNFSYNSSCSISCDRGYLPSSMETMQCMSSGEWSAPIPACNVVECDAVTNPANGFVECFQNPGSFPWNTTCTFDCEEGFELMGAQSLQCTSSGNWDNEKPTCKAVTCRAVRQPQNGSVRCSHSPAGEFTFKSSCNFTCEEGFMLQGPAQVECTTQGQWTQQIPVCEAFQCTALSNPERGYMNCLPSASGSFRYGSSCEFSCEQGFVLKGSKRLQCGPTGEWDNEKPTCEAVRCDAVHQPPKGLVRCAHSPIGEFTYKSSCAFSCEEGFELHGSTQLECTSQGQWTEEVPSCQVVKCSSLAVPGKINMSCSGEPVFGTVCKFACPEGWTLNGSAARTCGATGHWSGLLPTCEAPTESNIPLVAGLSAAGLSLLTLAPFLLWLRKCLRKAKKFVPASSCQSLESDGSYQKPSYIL

Turning to `CCCCC(C#N)(Cn1cncn1)c1ccc(Cl)cc1` (stereo not given), the outcome was “inactive” in [1]; “inactive” in assay [2]; “inactive” in assay [3]; “inactive” in [4]; “inactive” in assay [5]; “inactive” with CD40, CD40 (gene 958). For the same compound, the result in [6], in [7] and in assay [8] was inactive.

One may read the AC50 as the concentration at which the activity in the assay is half-maximal. For the compound `COP(=S)(OC)Oc1ccc([N+](=O)[O-])c(C)c1`, the outcome is “inactive” in assay [1]; “inactive” in assay [2]; “inactive” in assay [3]; “inactive” in assay [4]; “inactive” with CD40, CD40 (gene 958); “inactive” in assay [6]. Also, the outcome in assay [7] was inactive. Further, the results for the AC50 in assay [5] and in assay [8] were 15.1 µM (active) and 10.6 µM (active), respectively.

Consider `O=P(O)(O)CCCl`, for which the outcome was “inactive” in [1]; “inactive” in assay [2]; “inactive” in [3]; “inactive” in assay [4]; “inactive” in assay [5]; “inactive” with CD40, CD40 (gene 958). Besides, the outcome in [6], in assay [7] and in [8] was inactive.

With `Clc1nc(Cl)nc(Nc2ccccc2Cl)n1`, the outcome is “inactive” in [1]; “inactive” in [2]; “inactive” in assay [3]; “inactive” in [4]; “inactive” in assay [5]; “inactive” with CD40, CD40 (gene 958). The result in assay [6], in [7] and in assay [8] was inactive.

Regarding `Cc1cnc(C2=NC(C)(C(C)C)C(=O)N2)c(C(=O)O)c1` (stereo not given), the outcome was “inactive” in [1]; “inactive” in [2]; “inactive” in assay [3]; “inactive” in assay [4]; “inactive” in assay [5]; “inactive” with CD40, CD40 (gene 958). Besides, the result in assay [6], in assay [7] and in assay [8] was inactive.

Turning to `CCOC(=O)C(C)OC(=O)c1cc(Oc2ccc(C(F)(F)F)cc2Cl)ccc1[N+](=O)[O-]` (stereo not given), the outcome in assay [1] was “inactive”; in assay [2], “inactive”; in [3], “inactive”; in [4], “inactive”; with CD40, CD40 (gene 958) it was “inactive”; in assay [6], “inactive”. The outcome in [7] was inactive. Moreover, the AC50 in assay [5] is 5.83 µM (active); in assay [8], 6.48 µM (active).

With `CCOP(=O)(OCC)Oc1nc(Cl)c(Cl)cc1Cl`, the outcome in [1], in assay [3], in assay [6] and in assay [7] was inactive. Further, the AC50 in assay [2] is 32.9 µM (active); in assay [4], 21.5 µM (active); in assay [5], 8.58 µM (active); with CD40, CD40 (gene 958) it was 19.5 µM (active); in assay [8], 10.7 µM (active).

For `N#Cc1c(Cl)cccc1Cl`, the outcome is “inactive” in [1]; “inactive” in [2]; “inactive” in assay [3]; “inactive” in [4]; “inactive” in assay [5]; “inactive” with CD40, CD40 (gene 958). Besides, the outcome in assay [7] and in [8] was inactive. The AC50 in assay [6] was 0.0841 µM (active).

In the case of `CC(C)Nc1nc(Cl)nc(NC(C)C)n1`, the outcome in assay [1] is “inactive”; in assay [2], “inactive”; in assay [3], “inactive”; in assay [4] it was “inactive”; in assay [5], “inactive”; with CD40, CD40 (gene 958), “inactive”. Further, the result in assay [6], in assay [7] and in assay [8] was inactive.

As for `O=C(Nc1ccccc1-c1ccc(Cl)cc1)c1cccnc1Cl`, the outcome in [1] is “inactive”; in [2], “inactive”; in assay [3], “inactive”; in assay [5], “inactive”; in the assay with CD40, CD40 (gene 958), “inactive”; in [6], “inactive”. In addition, the result in assay [7] and in [8] was inactive. Also, the AC50 in [4] is 0.843 µM (active).

With `CCSC(=O)N1CCCCCC1`, the outcome in assay [1] was “inactive”; in assay [2], “inactive”; in assay [3] it was “inactive”; in assay [4], “inactive”; in assay [5], “inactive”; with CD40, CD40 (gene 958), “inactive”. Further, the outcome in assay [6], in assay [7] and in assay [8] was inactive.

Turning to `COCc1cnc(C2=NC(C)(C(C)C)C(=O)N2)c(C(=O)O)c1` (stereo not given), the outcome was “inactive” in assay [1]; “inactive” in assay [2]; “inactive” in [3]; “inactive” in assay [4]; “inactive” in assay [5]; “inactive” with CD40, CD40 (gene 958). Further, the outcome in assay [6], in assay [7] and in assay [8] was inactive.

For the compound `CC1(C)CON(Cc2ccccc2Cl)C1=O`, the outcome was “inactive” in [1]; “inactive” in [2]; “inactive” in assay [3]; “inactive” in [4]; “inactive” in assay [5]; “inactive” with CD40, CD40 (gene 958). Besides, the outcome in assay [6], in assay [7] and in assay [8] was inactive.

Consider `CC1(C)C(C(=O)OC(C#N)c2cccc(Oc3ccccc3)c2)C1(C)C` (stereo not given), for which the result in [1], in [2], in assay [3], in [4], in assay [6] and in assay [7] was inactive. In addition, the outcome in assay [8] was inactive. Further, the AC50 was 5.56 µM (active) in [5] and 12.9 µM (active) in the assay with CD40, CD40 (gene 958).

For the compound `CNC(=O)Oc1cccc2ccccc12`, the result in assay [1], in [2], in assay [3], in assay [4], in [5] and in assay [6] was inactive. The result in assay [7] was inactive. In addition, the AC50 was 20 µM (active) in the assay with CD40, CD40 (gene 958) and 13.3 µM (active) in [8].
